Compound activity deposited in PubChem BioAssay by National Center for Advancing Translational Sciences (NCATS).
JMJD2A Tudor – qHTS Assay for Inhibitors of JMJD2A-Tudor Domain; Lysine-specific demethylase 4A (Homo sapiens), O75164; Potency, µM (doses to about 114 µM), for the others: at the highest dose activity change, negative = inhibition, hits mostly inhibitors; AlphaScreen JMJD2A-Tudor / H3K4me3 peptide binding; 4.4% of 390,000 active; AID 504339, 2011; further: on the % scale 0 is the no-effect control and ±100 the full control effect; nearly all actives have a fitted effect of over 50% in size
G9a inh – qHTS Assay for Inhibitors of Histone Lysine Methyltransferase G9a; Histone-lysine N-methyltransferase EHMT2 (Homo sapiens), Q96KQ7; G9a H3K9 monomethylation, AlphaScreen, 2 h; Potency, µM (top dose mostly 102 µM), without a hit: top-dose activity, negative = inhibition, most hits filed as inhibitors; 8.8% of 350,000 active; AID 504332, 2011; further: on the % scale 0 is the no-effect control and ±100 the full control effect; nearly all actives have a fitted effect of over 75% in size
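G9a (20 nM) was preincubated 15 min with compound, then reacted 2 h at room temperature with 500 nM biotin-H3K9 peptide and 20 µM SAM. Monomethyl-H3K9 detected by AlphaScreen using anti-H3K9me1 antibody.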
GLS inhibitor – qHTS for Inhibitors of Glutaminase (GLS); Glutaminase kidney isoform, mitochondrial (Homo sapiens), O94925; GLS enzymatic activity, qHTS titration; Potency, µM (doses to about 45.5 µM), for inactives: at the highest dose activity change, negative = inhibition, actives largely listed as inhibitors; 0.21% of 410,000 active; further: on the % scale 0 is the no-effect control and ±100 the full control effect
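Enzyme dispensed in phosphate buffer (45 mM, pH 8.2, 0.02% Tween-20), compounds pinned in, then 1 mM L-glutamine solution and the glutamate oxidase–HRP–Amplex Red mix added; fluorescence read immediately and again after 30 min at room temperature.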
BAZ2B inh – qHTS Assay for Inhibitors of BAZ2B. AlphaScreen BAZ2B-H3K14Ac peptide displacement. 4.4% of 360,000 active. Potency, µM (doses to about 114 µM), for the others: top-dose activity change, negative = inhibition, hits mostly inhibitors. Bromodomain adjacent to zinc finger domain protein 2B (Homo sapiens), Q9UIF8; further: on the % scale 0 is the no-effect control and ±100 the full control effect; nearly all actives have a fitted effect of over 60% in size
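Compounds, titrated to a top concentration of 110 uM, were incubated 30 min at room temperature with preformed BAZ2B/acetyl-K14 H3 peptide complex (50 nM each). Proximity signal was measured by AlphaScreen after 20 min with beads.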
HP1b binding inh – HTS for Inhibitors of HP1-beta Chromodomain Interactions with Methylated Histone Tails; Chromobox protein homolog 1 (Homo sapiens), P83916; AlphaScreen HP1-beta / biotin-H3K9me3 peptide binding; Potency, µM (series often up to 114 µM), inactives show top-dose activity change, negative = inhibition, usual class: inhibitors; 0.56% of 390,000 active; further: nearly all actives have a fitted effect of over 70% in size
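HP1-beta protein (50 nM final) preincubated 30 min at room temperature with biotinylated H3(1-18)K9me3 peptide (50 nM) in PBS pH 7.4, 0.01% Tween-20, then compound added for 30 min. AlphaScreen streptavidin donor/nickel chelate acceptor beads (10 ug/mL final), 30 min dark, luminescence read.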
* hit, by the source's call; ? = inconclusive; . = no result given; [ ] = another dose, or the depositor's remark. Only some compounds are listed: those with a hit (about 10% of all), similar ones and a draw of the others. The call rests on the fitted dose curve; in most records, active means well fitted curve in the direction sought with a large enough effect; inconclusive means small, poorly fitted or top-dose-only effect, or another doubt; inactive means no such curve, though single readings can be large; an effect the other way counts as inactive or inconclusive. Potency means the concentration at half of the fitted maximal effect.

SMILES	JMJD2A Tudor	G9a inh	GLS inhibitor	BAZ2B inh	HP1b binding inh
COc1cc(C(=S)N(C)C)ccc1O	-18%[11.4 µM]	6.3µM*	15%	-2%	?
Cc1ccccc1-n1ncc2c([N+](=O)[O-])cc([N+](=O)[O-])cc21	56µM*	?	4%	32µM*	40µM*
CCOc1ccc(C(=O)N(Cc2ccc(C(C)C)cc2)Cc2ccco2)cc1	4%	6%[59 µM]	0%	23%	55%
COCCn1c(-c2ccc(OC)cc2)nc2oc3cc(OC)ccc3c(=O)c2c1=O	-21%	2%[12.7 µM]	-4%	8%	21%
CCc1nc2ccc(C(=O)NCc3ccc4c(c3)OCO4)cn2c1N(CC)Cc1cccc(Br)c1	.	.	4%	.	.
Cc1ccc(CNC(=O)COC(=O)c2cccc(S(=O)(=O)N3CCCCC3)c2)cc1	-7%	1%[59 µM]	-4%	2%	33%
Cc1ccc(C(=O)Nc2ccc(N3CCOCC3)nc2N2CCOCC2)cc1	-8%	4%	1.1µM*	-1%	19%
O=C(CSc1ccc2nc(-c3ccccc3)cn2n1)Nc1cccc(F)c1	28%	-38%[59 µM]	1%	15%	35%[57 µM]
COc1cc(OC)c(CN2CCN(c3ccc(F)cc3)CC2)cc1Br	2.5µM*	35µM*	15%	50µM*	-63%
O=C(OCc1ccccc1)N1CCC2CC1c1cc(-c3cc4ccccc4o3)ccc12 (stereo unspecified)	.	.	-1%	.	.
CS(=O)(=O)N(Cc1ccccc1)c1ccc(C(=O)Nc2ccc(Cl)cc2)cc1	-5%	7%[59 µM]	5%	5%	42%
COc1ccc(C2C(C#N)=C(N)Oc3c2oc(CO)cc3=O)c(OC)c1OC (stereo unspecified)	11µM*	-13%[59 µM]	39%	12%	16%
C[C@H](NC(=O)c1ccccc1)C(=O)OCC(=O)Nc1ccc(Cl)cn1	.	.	-3%	.	.
C/C(=N\Nc1ccc(F)cc1F)c1ccccc1O	-2%	14µM*	?	-7%	42%
O=C(O)C1Nc2c(cccc2C(F)(F)F)C2C=CCC12 (stereo unspecified)	.	2.5µM*	.	40µM*	.
CC(NC(=O)c1ccc(N2Cc3ccccc3Oc3ncccc32)s1)c1ccccc1 (stereo unspecified)	-2%	-1%[59 µM]	-4%	3%	38%
COc1ccccc1Nc1cc(C)nc(Nc2ccccc2OC)n1	-23%	2.2µM*	-9%	?	8%
CCOc1cccc(OCCCCN2CCCCC2)c1	?	8.9µM*	-1%	?	?
Brc1cc2[nH]cnc2c2ccccc12	-23%	?	0%	-2%	28%
COc1ccc(C2C(C(C)=O)=C(O)C(=O)N2CCCn2ccnc2)cc1OC (stereo unspecified)	-10%	50µM*	15%	?	25%
CS(=O)(=O)c1ccc(Sc2nc3ccccc3[nH]2)c([N+](=O)[O-])c1	11µM*	?	7%	?	-6%
O=C(O)c1cc2c(cc1Cl)N1CCCCCC1=NS2(=O)=O	-19%	-36%	-3%	-14%	41%
COc1ccc(NC(=O)N2CCN(c3cc(-c4noc(C)n4)ccc3C)CC2)c(OC)c1	-30%	12%[59 µM]	29%	-9%	35%[57 µM]
O=C(Nc1nccs1)c1ccc(-c2cccc([N+](=O)[O-])c2)o1	56µM*	-5%[59 µM]	-1%	-29%	?
CCCN(CCC)CCCNC(=O)c1nn(C)c2c1CS(=O)(=O)c1ccccc1-2	-5%	-44%[59 µM]	-10%	-16%	17%
SMILES	JMJD2A Tudor	G9a inh	GLS inhibitor	BAZ2B inh	HP1b binding inh
Cc1cc(C(=O)CSc2cccc[n+]2[O-])c(C)n1-c1ccc(Br)cc1	.	35µM*	.	50µM*	.
CN(Cc1ccccc1)S(=O)(=O)c1ccc(NC(=S)NC(=O)C(C)(C)C)cc1	-21%	3.2µM*	-8%	-34%	18%
CC(C)Cc1nc2ccccc2[nH]1	12%	?	-5%	-2%	26%
CS(=O)(=O)c1sc(C#N)c2c1C(=O)CC(c1ccccc1)C2 (stereo unspecified)	-21%	25µM*	3%	-38%	10%
NC(=O)NS(=O)(=O)Oc1ccccc1	89µM*	.	18%	-9%	13%
COc1cc(OC)c(NC(=O)N2CCc3cc(S(=O)(=O)N4CCC(C)CC4)ccc32)cc1Cl	-17%	-1%[59 µM]	-13%	2%	5%
C=CCc1cc(OC)ccc1OCCN(C)Cc1ccccc1	25µM*	13µM*	0%	50µM*	?
COc1cccc(/C=C/C(=O)OCC(=O)c2c[nH]c3ccccc23)c1	-8%	-47%[59 µM]	5%	-17%	33%
CO/S(=N\S(=O)(=O)c1ccc(Cl)cc1)c1ccc([N+](=O)[O-])cc1 (stereo unspecified)	.	3.2µM*	.	.	.
CC(=O)C[C@H](c1ccc([N+](=O)[O-])cc1)c1c(O)c2ccccc2oc1=O	.	18%[21.5 µM]	4%[20 µM]	.	.
COC(=O)c1nn2c(C(F)(F)F)cc(-c3ccc(Br)o3)nc2c1Br	-35%	45µM*	-4%	8%	-6%
CCC(C)Sc1nc2c(c(=O)[nH]c(=O)n2C)n1CCc1ccccc1 (stereo unspecified)	6%	-12%[59 µM]	1%	9%	15%
Cc1ccc(OCCCCNC2CCCC(C)C2C)c(C)c1 (stereo unspecified)	20µM*	13µM*	-11%	22µM*	?
CCCCn1c(N)c(N(CCOC)C(=O)c2ccc(-c3ccc(C(C)=O)cc3)o2)c(=O)[nH]c1=O	?	13µM*	-1%	71µM*	17%
N#CCC(CNc1ncc(C(F)(F)F)cc1Cl)OC(=O)c1ccc(Cl)cc1Cl (stereo unspecified)	19%	-2%[12.7 µM]	-8%	26%	65%
CCCCOCCCNC(=O)C[C@@H]1C[C@@]2(C(=O)OC)CCCCC=C2N(Cc2cccc3ccccc23)C1=O	.	.	7%	.	.
Cc1cc(C)c(Cn2c3ccccc3c3cnn(CC(=O)NC4CCC(C)CC4)c(=O)c32)c(C)c1 (stereo unspecified)	-16%	15%[59 µM]	1%	5%	23%
CCOC(=O)c1c(=O)n(O)c2ccc(OC)cc2[n+]1[O-]	50µM*	50µM*	-3%	?	3%
O=C(Nc1nccs1)c1ccc2c(c1)C(=O)N(Cc1cccnc1)C2=O	0%	.	-4%	-11%	22%
Nc1cc(N)cc(-c2nc3ccccc3[nH]2)c1	?	22µM*	2%	45µM*	-36%
CC(NC(=O)Nc1ccc([N+](=O)[O-])cc1)C(c1ccccc1)N1CCOCC1 (stereo unspecified)	-28%	40µM*	1%	16%	11%
